Test results as given in paper PMC4336329 (PLoS ONE, 2015).
In all, about 310,000 compounds went through this assay and about 14,000 (4.5%) showed an effect of 50% or more. The effect is printed as a negative number. Shown is part of a subset that was picked to be rich in strong results.

target: human ether-à-go-go-related gene (hERG) potassium channel (human, UniProt Q12809); test: primary screen, population patch clamp on CHO cells stably expressing hERG; higher = less effect of the substance
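Further: peak tail current of the secondary pulse compared with the same well before compound.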

Sequence of human ether-à-go-go-related gene (hERG) potassium channel (Q12809 whole entry, looked up): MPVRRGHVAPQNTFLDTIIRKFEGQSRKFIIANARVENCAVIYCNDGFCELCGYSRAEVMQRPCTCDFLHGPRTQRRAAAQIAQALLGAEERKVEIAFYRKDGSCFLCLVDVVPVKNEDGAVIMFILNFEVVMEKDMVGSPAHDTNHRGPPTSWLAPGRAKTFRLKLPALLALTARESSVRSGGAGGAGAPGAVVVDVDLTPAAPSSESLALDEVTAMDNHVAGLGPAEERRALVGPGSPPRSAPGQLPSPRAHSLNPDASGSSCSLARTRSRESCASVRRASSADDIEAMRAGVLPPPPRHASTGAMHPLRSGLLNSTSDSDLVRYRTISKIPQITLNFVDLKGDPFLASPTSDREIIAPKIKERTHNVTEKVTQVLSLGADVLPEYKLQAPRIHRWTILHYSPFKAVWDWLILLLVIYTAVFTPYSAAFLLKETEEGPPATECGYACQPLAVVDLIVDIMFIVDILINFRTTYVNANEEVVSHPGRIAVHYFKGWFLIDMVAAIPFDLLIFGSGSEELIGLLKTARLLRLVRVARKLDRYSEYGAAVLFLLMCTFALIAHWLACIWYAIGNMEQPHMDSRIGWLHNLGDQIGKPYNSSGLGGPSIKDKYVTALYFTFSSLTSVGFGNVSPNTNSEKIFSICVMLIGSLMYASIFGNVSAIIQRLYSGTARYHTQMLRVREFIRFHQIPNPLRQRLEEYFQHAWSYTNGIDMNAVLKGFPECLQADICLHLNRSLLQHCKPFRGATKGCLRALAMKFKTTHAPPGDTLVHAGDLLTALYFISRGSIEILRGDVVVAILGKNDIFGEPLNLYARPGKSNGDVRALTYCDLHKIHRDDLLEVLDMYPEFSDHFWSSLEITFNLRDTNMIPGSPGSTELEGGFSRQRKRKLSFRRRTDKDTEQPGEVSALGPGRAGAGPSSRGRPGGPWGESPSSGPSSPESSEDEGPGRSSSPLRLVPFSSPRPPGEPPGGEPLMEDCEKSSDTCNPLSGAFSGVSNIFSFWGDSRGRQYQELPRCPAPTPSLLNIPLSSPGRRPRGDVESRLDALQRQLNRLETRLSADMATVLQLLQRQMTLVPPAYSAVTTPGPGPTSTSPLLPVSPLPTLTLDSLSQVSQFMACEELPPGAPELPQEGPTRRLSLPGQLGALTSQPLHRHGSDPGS

| SMILES | hERG current change (%, negative = inhibition) at 10uM [%] |
| --- | --- |
| COc1ccc(-c2cc(C(=O)Nc3c(C)n(C)n(-c4ccccc4)c3=O)no2)cc1 | 6.42 |
| C=CCOC(=O)C1=C(C)NC(=O)NC1c1ccc2c(c1)OCO2 (centres unmarked) | -11.9 |
| CN1CCN(C(=O)Nc2ccc([N+](=O)[O-])cc2)CC1 | -23.8 |
| CCOC(=O)c1ccc(NC(=S)NNC(=O)C2(C)CC2(Cl)Cl)cc1 (centres unmarked) | 28.4 |
| CC(C(=O)NCc1ccccc1)N1CCN(c2ccc(F)cc2)CC1 (centres unmarked) | -18.9 |
| COc1ccc(/C(O)=C2/C(=O)C(=O)N(CCCN3CCOCC3)C2c2ccc(C(C)C)cc2)cc1 (centres unmarked) | 24.6 |
| O=C(CSC(=S)N1CCCC1)c1ccccc1 | 4.99 |
| COc1ccc(NC(=O)/C=C/c2ccc(OC(F)F)cc2)cn1 | -24.7 |
| Cc1ccsc1C(=O)C1CCCN(Cc2cn(C)nc2C)C1 (centres unmarked) | -40.9 |
| CCOc1ccc(S(=O)(=O)N(CC(=O)NCc2cccnc2)c2ccc(F)cc2)cc1 | -72.5 |
| O=C(c1ccc(-c2ccc([N+](=O)[O-])cc2)o1)N1CCCC(C(F)(F)F)C1 (centres unmarked) | -17 |
| COc1cccc(OC)c1OCCOc1ccc(C(=O)c2ccccc2)cc1 | -4.82 |
| Cc1ccccc1NC(=O)CC1c2ccccc2CC(C)(C)N1C (centres unmarked) | 4.03 |
| COc1ccc(Cc2nc3ccc(C(=O)N(C)C(C)c4ccon4)cc3o2)cc1 (centres unmarked) | -3.64 |
| O=C(O)CCSc1nnnn1-c1ccccc1 | -1.42 |
| CCOc1ccc2nc(N(CCCN(C)C)C(=O)c3ccc(S(=O)(=O)N4CCc5ccccc5C4)cc3)sc2c1.Cl | -1.08 |
| CCOC(=O)Cc1csc(NC(=O)CN(C)S(=O)(=O)c2ccc3c(c2)CCC(=O)N3)n1 | -15.9 |
| COc1cc2c(cc1OC)CN(Cc1cc(=O)oc3cc(C)c(Cl)cc13)CC2 | -14.3 |
| O=C(CCc1nnc2n(Cc3ccc(Cl)cc3)c(=O)c3ccccc3n12)N1CCN(c2ccccn2)CC1 | -57 |
| COc1ccc(C(=O)NCCNc2nc3ccc(C)cc3cc2C#N)cc1 | 4.99 |

| SMILES | hERG current change (%, negative = inhibition) at 10uM [%] |
| --- | --- |
| COc1ccccc1S(=O)Cc1ccc(C(=O)NCCc2ccc(Cl)cc2)o1 (centres unmarked) | -65.4 |
| CC(C)(C)OC(=O)COc1cc(OCC(=O)OC(C)(C)C)c2c(=O)cc(-c3ccccc3)oc2c1 | -15 |
| O=C(c1ccco1)N1CCN(c2ccnc3cc(Cl)ccc23)CC1 | -71.5 |
| O=C(/C=C/c1ccco1)N1CCC(Cc2ccccc2)CC1 | 4.42 |
| O=C(Nc1ccc2c(c1)OCO2)N1CCN(c2ccc(F)cc2)CC1 | -28 |
| CC(C)c1ccc(CCNC(=O)CCNC(=O)c2ccc(Br)cc2)cc1 | 5.74 |
| Cc1cc(C)n(CC(O)CN(c2cccc([N+](=O)[O-])c2)S(=O)(=O)c2ccccc2)n1 (centres unmarked) | 7.08 |
| CC(C)C(=O)N1CCC(Cc2ccccc2)CC1 | 4.6 |
| CC1(C)CC(=O)c2c(O)cc(OCC(=O)Nc3ccc(CCO)cc3)cc2O1 | -21.4 |
| O=C(CSc1ncnc2c1cnn2-c1cccc(Cl)c1)NCC1CCCO1 (centres unmarked) | 7.88 |
| Cc1nn2c(C(F)(F)F)c3c(nc2c1-c1ccccc1)CCC3 | 19.1 |
| Cc1cc(NC(=O)CSc2ccc(-c3ccc(Br)cc3)nn2)no1 | 11.1 |
| CCOC(=O)c1c(C)n(CC(O)CN(CC)CC)c2cc(Br)c(OC)cc12.Cl (centres unmarked) | -26.9 |
| COc1cc(-c2noc(C)c2C#Cc2nccn2C)cc(OC)c1OC | -53.4 |
| O=C(Cn1cccc1C(=O)c1ccccc1)NCCCN1CCc2ccccc2C1 | -74.1 |
| Cc1cccc(OCCCCCNCCO)c1 | 3.93 |
| COc1ccc(OC)c(S(=O)(=O)NC(C)c2ccc(-n3ccnc3)cc2)c1 (centres unmarked) | -25.1 |
| O=C([O-])c1cc(-c2ccccc2)cc(-c2ccccc2)[n+]1Cc1ccccc1 | -10.1 |
| O=C(OCC(=O)N(Cc1ccccc1)Cc1ccccc1)c1ccccc1O | 5.67 |
| O=[N+]([O-])c1ccc(/C=N/Nc2nc(N3CCCC3)nc(N3CCCC3)n2)o1 | 1.41 |

| SMILES | hERG current change (%, negative = inhibition) at 10uM [%] |
| --- | --- |
| CCOc1ccc(N(Cc2ccc(C(=O)O)cc2)S(=O)(=O)c2ccc(C)cc2)cc1 | -12.5 |
| COC(=O)c1ccc(NC(=O)CN2CCN(c3ccc(Cl)cc3)CC2)cc1 | 11.9 |
| COc1ccc(C(CNC(=O)c2ccc(NS(=O)(=O)c3ccc(F)c(C)c3)cc2)N(C)C)cc1 (centres unmarked) | -25.8 |
| O=C(N/N=C/c1ccncc1)c1ccc(NS(=O)(=O)c2cccs2)cc1 | 8.88 |
| O=C(CSc1ccc(Cl)cc1)N1CCN(c2ccc([N+](=O)[O-])cc2Cl)CC1 | -59.2 |
| O=C(CN1CCN(c2ccccn2)CC1)Nc1ccccc1 | -9.4 |
| Cc1ccc(-n2cc(CNCCc3ncc(C)[nH]3)c(-c3ccc(F)cc3)n2)cc1 | -47.4 |
| CC1=NS(=O)(=O)c2cc(Cl)ccc2N1 | -2.63 |
| COc1ccc(NC(=O)c2ccco2)c(OC)c1 | 16.9 |
| Cn1cc(CN2CCN(c3ncccn3)CC2)c(-c2cccc(Cl)c2)n1 | -20.5 |
| CC(C)(C)OC(=O)NCCCCCNC(=O)c1[nH]cnc1C(=O)NC1CCN(C(=O)OC(C)(C)C)CC1 | -78.1 |
| O=C(CSc1nc(-c2ccccc2)cs1)N1CCN(C(=O)c2ccco2)CC1 | -60.6 |
| O=C(CN1C(=O)c2ccc([N+](=O)[O-])cc2C1=O)NCc1ccco1 | 12.4 |
| CC(C)(C)C(=O)NC1CCSC1=O (centres unmarked) | 8.46 |
| Cn1c(=O)c2c(nc(NCc3ccco3)n2CC(O)COc2ccccc2)n(C)c1=O (centres unmarked) | -25.9 |
| Cc1ccc2nc(C(O)C(O)c3nc4ccc(C)cc4[nH]3)[nH]c2c1 (centres unmarked) | -6.37 |
| COc1ccc(OC(C)c2nnc(N)s2)cc1 (centres unmarked) | -71.4 |
| O=C(CN1CCCC1)N1CCCc2c1c(=O)oc1ccc(OCc3ccccc3)cc21 | -65.6 |
| Cc1cccc(CN2CCN(Cc3ccc4nonc4c3)CC2CCO)n1 (centres unmarked) | -35.6 |
